We go through 40 compounds from PubChem BioAssay (NCATS).

Inconclusive results are not listed. Unmarked numbers belong to inactive results. The call rests on the fitted dose curve; in most records, active means well fitted inhibition curve with a large enough effect; inconclusive means small, poorly fitted or top-dose-only effect; inactive means flat fitted curve, though single readings scatter.
On the % scale 0 is the no-effect control and ±100 the full control effect.

Sequence of DNA repair nuclease/redox regulator APEX1 (Homo sapiens) (P27695 whole entry, looked up): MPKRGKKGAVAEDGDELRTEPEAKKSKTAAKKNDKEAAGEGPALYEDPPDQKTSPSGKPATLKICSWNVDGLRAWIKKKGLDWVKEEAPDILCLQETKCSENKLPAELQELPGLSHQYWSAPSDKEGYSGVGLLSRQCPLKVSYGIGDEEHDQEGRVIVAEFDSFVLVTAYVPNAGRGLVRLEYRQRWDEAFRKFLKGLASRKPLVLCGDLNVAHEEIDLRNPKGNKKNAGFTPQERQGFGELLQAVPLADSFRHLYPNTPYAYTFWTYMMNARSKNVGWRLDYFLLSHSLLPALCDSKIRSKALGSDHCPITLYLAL

This assay addresses DNA repair nuclease/redox regulator APEX1 (Homo sapiens) (UniProt P27695). Description: qHTS Validation Assay for Inhibitors of the Human Apurinic/apyrimidinic Endonuclease 1 (APE1) (AID 1705;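 further: TAMRA fluorescence gain over two minutes as APE1 cuts a quenched THF abasic duplex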). The conditions noted are these: purified APE1 endonuclease activity, fluorescence, titration; series mostly up to 57.1 µM; activity change, negative = inhibition: at the top concentration. The text has this:
Assay Provider: David M. Wilson, III, National Institute on Aging, NIH
Screening Center PI: Austin, C.P.
Screening Center: NIH Chemical Genomics Center [NCGC]
The apurinic/apyrimidinic endonuclease APE1 is the primary mammalian enzyme responsible for the removal of abasic (or AP) sites in DNA and functions centrally in the base excision DNA repair (BER) pathway. […] Thus, targeting APE1 could improve the efficacy of current treatment paradigms by promoting selective sensitization or protection of diseased and normal cells, respectively.
Inhibition of APE1 activity was screened by utilizing double-stranded short substrate containing tetrahydrofuran (THF) abasic site labeled with rhodamine-type fluorophore (TAMRA) at the 5'-end and with non-fluorescent Black Hole Quencher-2 (BHQ-2) at the opposing 3'-end. An increase in the fluorescence intensity due to incision of the abasic site by APE1 was used to measure the enzyme activity.
1. Substrate: 50 nM final concentration of TAMRA/BHQ-2 substrate dispensed throughout the plate.
2. Enzyme: […] nM APE1 final concentration in columns 1, 2, 5-48. Column 1 is neutral (100% activity)
3. Control: Pintool transfer of control inhibitor NSC-13755 to column 2 of all assay plates. Two-fold, 16 pt dilution in duplicate to produce final concentrations in the […] uM - […] nM range.
3. Buffer columns in columns 3 and 4 were used as negative control (no enzyme).
Three uL of enzyme were dispensed to 1536-well Greiner black solid bottom plates. Compounds (23 nL) were transferred via Kalypsys pintool. The plates were incubated for 15 min at room temperature, and then 1 uL of substrate solution was added to start the reaction. The plates were immediately transferred into ViewLux High-throughput CCD imager (Perkin-Elmer) in order to measure the reaction progress in kinetic mode (three reads every 60 seconds) using 525 nm excitation and 598 nm emission fluorescence protocol. The fluorescence intensity difference between the third and the first time points was used to compute reaction progress.
Consider `COC(=O)c1c(C)[nH]c(C)c1C(=O)c1ccccc1Cc1ccccc1`, for which the “activity change, negative = inhibition” value is -14.3%.

As for `Cc1cc(NC(=O)Nc2ccc3c(ccn3C)c2)sn1`, the “activity change, negative = inhibition” value was -10.2%.

For `CC(C)NCC(O)COc1cccc2ccccc12` (stereo not given), the “activity change, negative = inhibition” value was -0.884%.

In the case of `COc1cc(OC)c(/C=C2/C(=O)Nc3ccccc32)c(OC)c1`, the “activity change, negative = inhibition” value is -4.35%.

As to `CN1CCc2cccc3c2C1Cc1ccc(O)c(O)c1-3` (stereo not given), the “activity change, negative = inhibition” value was 9.81%.

In the case of `O=C1NC(O)=NC1(c1ccccc1)c1ccccc1`, the “activity change, negative = inhibition” value is -5.7%.

`CN(C)c1ccc(/C=C2\C(=O)Nc3ccccc32)cc1`: the “activity change, negative = inhibition” value is -15.9%.

Take `O=C(/C=C/c1ccc(O)c(O)c1)OCCc1ccccc1`: the “activity change, negative = inhibition” value is -15.4%.

In the case of `COc1cccc(OC)c1OCCNCC1COc2ccccc2O1` (stereo not given), the “activity change, negative = inhibition” value is 5.45%.

Consider `O=C(O)[C@@H]1C[C@H](C(=O)O)N1`, for which the “activity change, negative = inhibition” value was -7.5%.

Turning to `O=C(O)[C@@H]1C[C@@H](C(=O)O)N1`, the “activity change, negative = inhibition” value is -4.61%.

For the compound `CCCn1c(=O)c2[nH]c(-c3ccc(OCC(=O)NCCN)cc3)nc2n(CCC)c1=O`, the “activity change, negative = inhibition” value was -2.06%.

On to `COC1=C(OC)C(=O)c2ccccc2C1=O`, for which the “activity change, negative = inhibition” value was -3.4%.

With `Cn1c(=O)c2[nH]c(-c3ccccc3)nc2n(C)c1=O`, the “activity change, negative = inhibition” value is -0.561%.

For the compound `CCCCC/C=C\CC(O)/C=C/c1cccc(CC(O)CCCCO)n1` (stereo not given), the “activity change, negative = inhibition” value is -0.904%.

In the case of `CCCCCC(O)c1cccc(OCc2ccc3ccccc3n2)c1` (stereo not given), the “activity change, negative = inhibition” value is -8.54%.

With `CN(C)C(N)=NCCC[C@H](N)C(=O)O`, the “activity change, negative = inhibition” value was 8.93%.

For `Oc1cc2c(cc1O)CN(C(=S)NCCc1ccc(Cl)cc1)CCC2`, the “activity change, negative = inhibition” value is -15.1%.

`CN1C2CCC1CC(OC(=O)C(O)c1ccccc1)C2` (stereo not given): the “activity change, negative = inhibition” value is -7.36%.

Consider `NCCCCCCCCCCN`, for which the “activity change, negative = inhibition” value is 0.715%.

On to `O=C(/C=C/c1ccc(O)cc1)c1ccc(O)cc1O`, for which the “activity change, negative = inhibition” value is -7.98%.

Take `CN(C)c1nc(N)c(C(=O)N=C(N)N)nc1Cl`: the “activity change, negative = inhibition” value was -8.52%.

Turning to `COc1cc2nc(N3CCN(C(=O)OCc4ccccc4)C(C(=O)NC(C)(C)C)C3)nc(N)c2cc1OC` (stereo not given), the “activity change, negative = inhibition” value was -3.56%.

On to `Brc1c(Br)c(Br)c2n[nH]nc2c1Br`, for which the “activity change, negative = inhibition” value was 5.8%.

With `N=C(N)SCCc1ccc(CCSC(=N)N)cc1`, the “activity change, negative = inhibition” value was -7.91%.

Turning to `O=S(=O)(c1cccc2c(I)cccc12)N1CCCNCC1`, the “activity change, negative = inhibition” value was -0.844%.

For `CC(C)Cc1ccc([C@H](C)C(=O)O)cc1`, the “activity change, negative = inhibition” value is -3.78%.

Regarding `N#C/C(=C\c1c[nH]c2ccccc12)C(=O)c1ccc(O)c(O)c1`, the “activity change, negative = inhibition” value was -30.5%.

As for `CCCCCCCCCCCCCCCCCC(=O)NCC(COP(=O)([O-])OCC[N+](C)(C)C)OCC` (stereo not given), the “activity change, negative = inhibition” value is -14.3%.

Regarding `CC(C)(C=O)Cc1cc(C(C)(C)C)c(O)c(C(C)(C)C)c1`, the “activity change, negative = inhibition” value was -10.2%.

On to `N.N.O=C(O)C1(C(=O)O)CCC1.[Pt]`, for which the “activity change, negative = inhibition” value is -21.1%.

As to `CN1CCC[C@H]1c1cccnc1`, the “activity change, negative = inhibition” value was -0.392%.

As for `Fc1ccc(C(OCCCc2cnc[nH]2)c2ccc(F)cc2)cc1`, the “activity change, negative = inhibition” value is 2.73%.

With `CN1CCc2cc(NC(=O)Nc3cccnc3)ccc21`, the “activity change, negative = inhibition” value was 6.18%.

On to `NC[C@@H]1O[C@H](C23CC4CC(CC(C4)C2)C3)Cc2c1ccc(O)c2O`, for which the “activity change, negative = inhibition” value was -8.96%.

On to `CC(COc1ccc(/C=C/c2ccccc2)cc1)[N+](C)(C)C` (stereo not given), for which the “activity change, negative = inhibition” value is -2.56%.

For `CC(C)NC[C@H](O)COc1cccc2[nH]ccc12`, the “activity change, negative = inhibition” value is -5.14%.

Regarding `CCCCCCCCCCCCCCCC(=O)NCC(COP(=O)([O-])OCC[N+](C)(C)C)OCC` (stereo not given), the “activity change, negative = inhibition” value is -5.36%.

Regarding `O=C(O)CCCC[C@@H]1CCSS1`, the “activity change, negative = inhibition” value is -6.24%.

Regarding `C=CC(N)CCC(=O)O` (stereo not given), the “activity change, negative = inhibition” value was -2.85%.
